Hits are enriched below; roughly 28% of the tested compounds scored in any of these assays.
PLK1 PBD inh: Plk1 (human) PBD binding inhibition; P53350; Plk1 PBD phosphopeptide binding, fluorescence polarization; inhibition, %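 (tested at about 20 µM)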; 0.13% of 97,000 active; AID 693; in the data active = inhibition above about 34%, passing the limit was not always enough
CYP2C9 inhib: human CYP2C9 inhibition | inhibition, % at 5 µM | 20% of 96,000 active | AID 777 | P11712 | CYP2C9 Supersomes, luciferin-H conversion, luminescence;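 active = blocking of liver enzyme CYP2C9 beyond about 50% at 5 µM, limit read from the data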
CYP2C9 act: increases human cytochrome P450 2C9 activity; activation factor at 5 µM; recombinant CYP2C9, luciferin-H conversion, luminescence; active compounds read high; factor 1 = untreated enzyme, 0 = blocked; AID 1024; 1.4% of 96,000 active;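 active = activation factor of 2 or more for CYP2C9 at a 5 µM dose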
CYP2C19 inh: human CYP2C19 inhibition | P33261 | CYP2C19 Supersomes, luciferin-H EGE luminescence, 30 min | inhibition, % at 5 µM | 21% of 96,000 active;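 active = CYP2C19 inhibition above a set limit at 5 µM in the primary screen, cut at about 50% in these data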
Target sequence (P33261 whole entry, looked up): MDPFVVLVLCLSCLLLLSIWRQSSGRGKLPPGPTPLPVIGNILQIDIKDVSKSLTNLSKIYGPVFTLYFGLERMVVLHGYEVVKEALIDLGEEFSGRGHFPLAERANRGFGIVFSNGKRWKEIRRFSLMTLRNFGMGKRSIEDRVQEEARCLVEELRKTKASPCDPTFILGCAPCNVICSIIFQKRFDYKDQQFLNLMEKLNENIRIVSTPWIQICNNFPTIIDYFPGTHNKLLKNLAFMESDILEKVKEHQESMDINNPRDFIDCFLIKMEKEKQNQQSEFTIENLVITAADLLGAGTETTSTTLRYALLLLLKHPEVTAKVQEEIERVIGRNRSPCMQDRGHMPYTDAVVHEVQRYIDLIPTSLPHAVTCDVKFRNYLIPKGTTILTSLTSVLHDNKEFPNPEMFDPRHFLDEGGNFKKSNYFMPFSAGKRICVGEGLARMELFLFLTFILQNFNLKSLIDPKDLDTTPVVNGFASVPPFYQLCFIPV
PLK1 kinase inh: PLK1 (human) kinase inhibition; recombinant PLK1 kinase, TR-FRET peptide phosphorylation; inhibition, % at 10 µM; 0.53% of 97,000 active; AID 619;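 active = inhibition of 50% or more in the single-concentration screen; inactive = inhibition below 50%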
CYP2C19 act: activators of human cytochrome P450 2C19. recombinant CYP2C19, luciferin-H EGE luminescence; active compounds read high; 0 = fully inhibited enzyme, 1 = untreated enzyme. P33261. activation factor at 5 µM. 96,000 tested, under 10 active. AID 1025;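 active = activation factor of at least 2 at 5 µM in the primary screen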
Large screens that a line does not name were inactive.

Cc1cccc(NC(=O)CCSc2nc(C)cc(C)n2)c1	CYP2C9 act 2.7, CYP2C19 inh 52
CCn1cc(Br)c(C(=O)Nc2ccc(Cl)c(Cl)c2)n1	none (no result: CYP2C9 inhib, CYP2C9 act, CYP2C19 inh, CYP2C19 act)
CCOc1ccc(S(=O)(=O)Nc2ccc(C(=O)N/N=C(\C)c3ccc(-n4ccnc4)cc3)cc2)cc1	CYP2C9 inhib 99, CYP2C19 inh 99
CCOC(=O)c1sc(NC(=O)/C=C/c2cnn(C)c2C)c(C(=O)OC(C)C)c1C	none
CC12CC3(C)CC(C)(C1)CC(C(=O)NC1=NCCS1)(C2)C3	none (no result: CYP2C9 inhib, CYP2C9 act, CYP2C19 inh, CYP2C19 act)
O=C(O)c1ccccc1SC1CC(=O)N(C2CCCCC2)C1=O (stereo not given)	PLK1 kinase inh 69 (no result: CYP2C9 inhib, CYP2C9 act, CYP2C19 inh, CYP2C19 act)
Cc1oc(-c2ccccc2F)nc1CS(=O)(=O)CC(=O)NCc1ccco1	none
CCc1nnc(NS(=O)(=O)c2ccc(NS(=O)(=O)c3ccc(NC(C)=O)cc3)cc2)s1	CYP2C9 inhib 77
O=C(c1ccc(Cl)nc1)N1CCc2ccccc2C1	CYP2C19 inh 98
O=C(Nc1ccccc1)N1CCn2c1nc1ccccc12	CYP2C9 inhib 66
O=C(c1cccc(Br)c1)c1cn(-c2ccccc2)nc1C(=O)c1ccccc1	none
CC(C)N1C(=O)CCC1C(=O)N1CCCc2ccccc21 (stereo not given)	none
Cc1ccc(CSCCNC(=O)CCSc2ccccc2)cc1	CYP2C9 inhib 65.1
COc1ccc(C(CNC(=O)CN2C(=O)NC3(CC(C)CC(C)(C)C3)C2=O)N2CCOCC2)cc1 (stereo not given)	none
Cc1ccc(-c2nnn(CC(=O)Nc3ccc(S(=O)(=O)N4CCC(C)CC4)cc3)n2)cc1	none
O=C(Nc1ccc2nn(-c3ccccc3)nc2c1)c1cccs1	none
Cc1nc(-c2ccccc2)nc2[nH]ccc(=O)c12	none
COC(=O)Nc1ncc(CN2CCc3ccccc3C2)s1	CYP2C19 inh 76
Cc1ccc(S(=O)(=O)N2C(=S)SCC2(C)C)cc1	CYP2C19 inh 74.1
COc1cccc(OCCOc2c(OC)cccc2OC)c1	CYP2C19 inh 95.3
C/C(=N\NC(=S)NC(C)C)c1ccc(-n2ccnc2)cc1	CYP2C9 inhib 99, CYP2C19 inh 90
Cc1noc(C)c1C(=O)Nc1nc(C23CC4CC(CC(C4)C2)C3)cs1	none
Cc1nc(SCC(=O)c2ccccc2)c(C#N)c(-c2ccco2)c1C(=O)NCc1ccco1	CYP2C9 inhib 79 (no result: PLK1 PBD inh, PLK1 kinase inh)
O=C(Nc1ccc(Cc2ccncc2)cc1)C1CCC(N2C(=O)C3C4C=CC(C4)C3C2=O)CC1 (stereo not given)	CYP2C9 inhib 95, CYP2C19 inh 96
Cc1ccc(C)c(N2CCN(CCCNC(=O)Cn3cc4c(n3)CCCCC4)CC2)c1	none (no result: PLK1 PBD inh, PLK1 kinase inh)
COc1ccc(CNC(=O)c2ccc(NC(=O)C3CCCO3)cc2)cc1 (stereo not given)	none (no result: PLK1 PBD inh, PLK1 kinase inh)
COc1cccc(C(=O)Nc2cccc(SC)c2)c1	CYP2C19 inh 87
CCOC(=O)c1ccccc1NS(=O)(=O)c1ccc(C)cc1	CYP2C19 inh 59.7
CC1=C(C(=O)Nc2cccnc2)C(c2ccc3c(c2)OCO3)C2=C(CCCC2=O)N1 (stereo not given)	none
O=C1/C(=C\c2ccccn2)SC(=S)N1Nc1ncc(C(F)(F)F)cc1Cl	CYP2C19 inh 65
C=CCn1c(C#N)c(N)sc1=N	none
CCOc1ccc(C(=O)Nc2c3c(nn2-c2cccc(C)c2C)CS(=O)C3)cc1 (stereo not given)	none
CC(C)CCn1c(SCCN2CCOCC2)nc2c1c(=O)[nH]c(=O)n2C	CYP2C9 inhib 85.3
COc1ccc(N2CCN(C(=O)NC34CC5CC(CC(C5)C3)C4)CC2)cc1	CYP2C9 inhib 59.3, CYP2C19 inh 62.9
O=C(Nc1ccc(N2CCN(C(=O)c3ccco3)CC2)c(Cl)c1)c1c(F)c(F)c(F)c(F)c1F	CYP2C9 inhib 73, CYP2C19 inh 68
CCOc1ccccc1C(=O)Nc1cc(C(=O)NCCc2ccccc2)ccc1Cl	none
O=C(N/N=C/c1ccc(-c2ccc(S(=O)(=O)Nc3ncccn3)cc2)o1)c1cc2ccccc2cc1O	CYP2C9 inhib 81
Cc1ccc(-c2cc(C(F)F)n3ncc(C(=O)Nc4c(C)nn(Cc5c(Cl)cccc5Cl)c4C)c3n2)cc1	CYP2C9 inhib 91
O=C(NCc1ccco1)[C@@H]1CCCN1C(=O)c1cccs1	none
O=C(NC1CC1)c1cc(Cl)ccc1[N+](=O)[O-]	none
COC(=O)c1c(NC(=O)c2ccc(C)c(S(=O)(=O)Nc3ccccc3C)c2)sc2c1CCCC2	CYP2C9 inhib 59.2
CCCN(CCC)C(=O)c1ccc2c(c1)N(Cc1ccccc1)C(=O)CS2=O (stereo not given)	CYP2C9 inhib 86 (no result: PLK1 PBD inh, PLK1 kinase inh)
O=C(O)Cc1ccc2[nH]c3ccc(CC(=O)O)cc3c2c1	none
O=C(O)C1C2C=CC(C2)C1C(=O)NC1CCN(Cc2ccccc2)CC1 (stereo not given)	none
Cc1ccc(C)c(-c2nn(-c3cc(N4CCN(CCO)CC4)ccc3[N+](=O)[O-])c(=O)c3ccccc23)c1	none
c1ccc2c(c1)ncn2CCC1CCCCC1	CYP2C9 inhib 58.0, CYP2C19 inh 92.2
Cc1cccc(NCCC(=O)c2ccc(Br)cc2)c1	none
Cc1ccc(CNc2oc(-c3cccs3)nc2C#N)cc1	CYP2C9 inhib 78
COc1ccc(N(CC(=O)NCc2ccco2)S(C)(=O)=O)cc1Cl	CYP2C19 inh 66.2
CCOC(=O)C(Sc1cc(C)nc(N)n1)C(C)=O (stereo not given)	none
COc1ccc(-c2cc(C(=O)Nc3ccccc3SC)no2)cc1	none
CC1CCN(S(=O)(=O)c2cc(Cl)ccc2Br)CC1	CYP2C9 act 3.1, CYP2C19 inh 98
CC(C)(C)c1cc(C(=O)N2CCc3ccccc32)ccn1	CYP2C9 inhib 53, CYP2C19 inh 72
CCCCCn1c(SCC(=O)OC)nc2c1c(=O)[nH]c(=O)n2C	none
CC(/C=N\NC(=O)c1cccnc1)c1ccccc1 (stereo not given)	none (no result: CYP2C9 inhib, CYP2C9 act, CYP2C19 inh, CYP2C19 act)
CNc1nc(OCCNC(=O)Nc2ccccc2)nc(N2CCOCC2)n1	CYP2C9 inhib 65.0
CC(=O)Cn1c(C(F)(F)F)nc2ccccc21	none
c1ccc(OCCCn2nnc(-c3cccnc3)n2)cc1	CYP2C19 inh 51
CN1C(=O)NC(c2ccccc2)C2=C1CN(c1ccc3ccccc3c1)C2=O (stereo not given)	none
O=C(COc1ccc(Cl)cc1Cl)N/N=C/CCc1ccccc1	none
NC(=O)c1c(NC(=O)Cc2cccs2)sc2c1CCC2	CYP2C9 inhib 58.0
CC(C)Cn1c(C(C)NC(=O)Cc2ccccc2)nc2ccccc21 (stereo not given)	none
CCOP(=O)(c1ccc(N(C)C)cc1)C(O)c1c(Cl)cccc1Cl (stereo not given)	CYP2C9 inhib 59, CYP2C19 inh 65
CC(C)CC(c1nnnn1CC1CCCO1)N1CCN(c2nc3ccccc3s2)CC1 (stereo not given)	none (no result: PLK1 PBD inh, PLK1 kinase inh)
O=C(CCc1ccc(S(=O)(=O)N2CCOCC2)cc1)Nc1nc(COc2ccccc2)cs1	CYP2C9 inhib 85
N#Cc1c(N)nc(SCC(=O)C23CC4CC(CC(C4)C2)C3)c(C#N)c1-c1ccc(Cl)cc1	none
Cc1ccc(CSCc2nnc(SCC(=O)N3CCN(c4ccccc4)CC3)n2C)cc1	CYP2C9 inhib 78, CYP2C19 inh 60
CCCCCCC1C(C#N)=C(N)OC2=C1C(=O)CCC2 (stereo not given)	CYP2C9 inhib 75.3, CYP2C19 inh 73.2
CC1CCCN(S(=O)(=O)c2ccc(NC(=O)CCN3C(=O)c4ccccc4C3=O)cc2)C1 (stereo not given)	none
N#Cc1ccccc1CSc1nc2ncc(Br)cc2[nH]1	none (no result: PLK1 PBD inh, PLK1 kinase inh)
COc1ccc(CN(C(=O)CSc2nnc(-c3ccc(F)cc3)o2)c2ccc(F)cc2)cc1	CYP2C9 inhib 68, CYP2C19 inh 54 (no result: PLK1 PBD inh, PLK1 kinase inh)

From PubChem BioAssay
